Values joined by “and” are separate entries in the source; they are usually repeats but may differ in a detail not shown here. Identical values can stand only once. Where a structure was tested more than once in an assay, its records may differ in their call. Active and inactive are the calls of the source. How the source made its calls: active means hit-call score of the fitted dose curve at least 0.9, where 1 is the maximum; inactive means score below 0.9.
Tests used:
[1] = APR_HepG2_CellCycleArrest_1hr: Apredica 1-hour HepG2 Assay for Cell Cycle Arrest (AID 2282666); conditions: high-content imaging, actives raise or lower the signal
In short: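 Cell cycle arrest scored from nuclear DNA content (Hoechst 33342) using high-content imaging of fixed HepG2 cells after 1 h treatment across 0.39–200 uM, in duplicate. Gain or loss fitted relative to 0.5% DMSO.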

[2] = APR_HepG2_MicrotubuleCSK_1hr: Apredica 1-hour HepG2 Assay for Microtubule CSK Stabilty (AID 2282669); conditions: HepG2 microtubule cytoskeleton imaging, actives raise or lower the signal
In short: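 Alpha-tubulin immunofluorescence, imaged by automated high-content microscopy with Hoechst nuclear segmentation, measured cytoskeletal change after 1 h dosing of HepG2 at 0.39–200 uM in 0.5% DMSO. Activity fitted in both directions relative to DMSO.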

[3] = APR_HepG2_MitoticArrest_1hr: Apredica 1-hour HepG2 Assay for Mitotic Arrest (AID 2282672); conditions: high-content imaging, actives raise or lower the signal
In short: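 Ten-point concentration series (0.39 to 200 uM, duplicates, 0.5% v/v DMSO) applied to human HepG2 liver cells for 1 hr. High-content imaging of phospho-histone H3 and Hoechst-stained nuclei after fixation and permeabilization; DMSO-normalised bidirectional fit.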

[4] = APR_HepG2_P-H2AX_1hr: Apredica 1-hour HepG2 Assay for H2AX Phosphorylation (AID 2282673); conditions: high-content imaging, actives raise or lower the signal
In short: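 Phospho-H2A.x immunofluorescence (1:200, FITC secondary) plus Hoechst nuclear stain, quantified by high-content imaging in HepG2 after 1 hr compound exposure. Ten concentrations, 0.39 to 200 uM, in duplicate with 0.5% DMSO; fit both directions against DMSO.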

[5] = APR_HepG2_CellCycleArrest_24hr: Apredica 24-hour HepG2 Assay for Cell Cycle Arrest (AID 2282905); conditions: imaging, actives raise or lower the signal;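 further: cell cycle arrest scored as ratio of 2N to 4N nuclear DNA content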
In short: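 Readout: Hoechst 33342 nuclear DNA content by high-content fluorescent imaging, six images/well, 20x. Human HepG2 liver cells, 24 hr compound exposure, 0.39–200 uM, final DMSO 0.5% v/v. Gain or loss fitted relative to DMSO baseline.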

[6] = APR_HepG2_StressKinase_1hr: Apredica 1-hour HepG2 Assay for Stress Kinase (AID 2282906); conditions: HepG2 stress kinase (phospho-c-Jun) imaging, actives raise or lower the signal
In short: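 High-content imaging of phospho-c-Jun immunostaining (with Hoechst nuclear identification) after a 1 h exposure of HepG2 cells to 10 concentrations from 0.39 to 200 uM, final DMSO 0.5%. Fitted bidirectionally against DMSO.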

[7] = APR_HepG2_NuclearSize_24hr: Apredica 24-hour HepG2 Assay for Nuclear Size (AID 2282907); conditions: high-content imaging, actives raise or lower the signal
In short: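 Read-out: nuclear diameter from Hoechst 33342 (2 ug/mL) imaging of fixed HepG2 cells, 20x, six fields/well. Compounds ran at 0.39–200 uM for 24 hr, 0.5% DMSO final. Gain or loss was fitted bidirectionally relative to the DMSO baseline.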

[8] = APR_HepG2_CellLoss_24hr: Apredica 24-hour HepG2 Assay for Cell Loss (AID 2282908); conditions: high-content imaging;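 on AC50: fit in both directions so a hit may be cell loss or gain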
In short: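 Read-out: Hoechst 33342-stained nuclei counted by automated fluorescence imaging after formaldehyde fixation and Triton permeabilization. Ten concentrations, 0.39 to 200 uM, duplicate wells, 0.5% DMSO final. Gain or loss of signal fitted relative to DMSO baseline.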

[9] = APR_HepG2_MicrotubuleCSK_24hr: Apredica 24-hour HepG2 Assay for Microtubule CSK Stabilty (AID 2282909); conditions: HepG2 microtubule cytoskeleton imaging, actives raise or lower the signal
In short: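 Read-out: alpha-tubulin immunofluorescence intensity by automated high-content imaging of fixed HepG2 cells after 24 h compound treatment. Ten concentrations, 0.39 to 200 uM, in duplicate; DMSO 0.5% v/v. Taxol positive control; DMSO-normalized bidirectional curve fitting.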

[10] = APR_HepG2_MitoticArrest_24hr: Apredica 24-hour HepG2 Assay for Mitotic Arrest (AID 2282910); conditions: high-content imaging, actives raise or lower the signal
In short: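 High-content imaging of fixed HepG2 cells labeled with Hoechst 33342 and anti-phospho-histone H3, after 24 h treatment. Ten concentrations 0.39 to 200 uM in duplicate, final DMSO 0.5%; changes fitted both directions relative to DMSO.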

[11] = APR_HepG2_MitoMembPot_24hr: Apredica 24-hour HepG2 Assay for Mitochondrial Membrane Potential (AID 2282911); conditions: imaging, actives raise or lower the signal
In short: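 HepG2 cells exposed 24 h to 0.39–200 uM compounds in duplicate, 0.5% v/v DMSO final. MitoTracker Red CMXRos 250 nM loaded 30 min before formaldehyde fixation; high-content imaging at 20x, bidirectional fit versus DMSO.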

[12] = APR_HepG2_MitoMass_24hr: Apredica 24-hour HepG2 Assay for Mitochondrial Mass (AID 2282912); conditions: high-content imaging, actives raise or lower the signal
In short: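 HepG2, 24 hr dosing, 10 concentrations 0.39–200 uM in duplicate, DMSO 0.5% final. MitoTracker Red CMXRos 250 nM, 30 min pre-fix; 3.7% formaldehyde fix. Imaging-based fluorescence intensity; gain/loss fit vs DMSO baseline.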

[13] = APR_HepG2_p53Act_24hr: Apredica 24-hour HepG2 Assay for p53 Activation (AID 2282913); conditions: high-content imaging, actives raise or lower the signal;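 further: p53 protein immunofluorescence averaged per cell in HepG2 with Hoechst nuclei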
In short: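 HepG2 cells exposed 24 h to compounds at 0.39–200 uM in duplicate, 0.5% v/v DMSO final; fixed, permeabilized, stained with anti-p53 antibody and Hoechst 33342; fluorescence imaging; bidirectional curve fit versus DMSO.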

[14] = APR_HepG2_CellCycleArrest_72hr: Apredica 72-hour HepG2 Assay for Cell Cycle Arrest (AID 2282914); conditions: high-content imaging, actives raise or lower the signal
In short: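 HepG2 cells exposed 72 h in duplicate to 0.39–200 uM compound, 0.5% DMSO final. Formaldehyde-fixed, Hoechst 33342-stained nuclei imaged at 20x, six fields per well; DNA content per valid cell quantified by cell-cycle image analysis, bidirectional fit versus DMSO.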

[15] = APR_HepG2_NuclearSize_1hr: Apredica 1-hour HepG2 Assay for Nuclear Size (AID 2282670); conditions: high-content imaging, actives raise or lower the signal
In short: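 Nuclear size measured by high-content imaging of Hoechst 33342 nuclear stain after formaldehyde fixation; human HepG2 line exposed 1 hr to compounds at 0.39–200 uM in 0.5% DMSO, with bidirectional curve fitting relative to DMSO.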

[16] = APR_HepG2_MitoMass_1hr: Apredica 1-hour HepG2 Assay for Mitochondrial Mass (AID 2282674); conditions: high-content imaging, actives raise or lower the signal
In short: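 Mitochondrial mass is taken from MitoTracker Red CMXRos (250 nM, 30 min, pre-fixation) fluorescence imaged at 20x in HepG2 cells. Exposure lasted 1 hr across ten concentrations, 0.39 to 200 uM, 0.5% DMSO; DMSO baseline, bidirectional fitting.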

[17] = APR_HepG2_MitoMembPot_1hr: Apredica 1-hour HepG2 Assay for Mitochondrial Membrane Potential (AID 2282675); conditions: imaging, actives raise or lower the signal
In short: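 Mitochondrial membrane potential read as MitoTracker Red CMXRos intensity by automated imaging of fixed HepG2 cells. Dye at 250 nM for 30 min pre-fixation; compounds 0.39 to 200 uM for 1 hour, duplicate wells, 0.5% DMSO.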

Measured: AC50

O=S1OCC2C(CO1)C1(Cl)C(Cl)=C(Cl)C2(Cl)C1(Cl)Cl (stereo not drawn)
active: [6] 94.4 µM | [14] 95.3 µM
not listed: [15] | [16] | [17]
inactive: all other assays above

CCc1ccc(C(=O)NN(C(=O)c2cc(C)cc(C)c2)C(C)(C)C)cc1
not listed: [3] | [4] | [16] | [17]
inactive: all other assays above

CC[C@H](C)[C@H]1O[C@]2(C=C[C@@H]1C)C[C@@H]1C[C@@H](C/C=C(\C)[C@@H](O[C@H]3C[C@H](OC)[C@@H](O[C@H]4C[C@H](OC)[C@@H](O)[C@H](C)O4)[C@H](C)O3)[C@@H](C)/C=C/C=C3\CO[C@@H]4[C@H](O)C(C)=C[C@@H](C(=O)O1)[C@]34O)O2 (tested in a mixture with another compound)
active: [16] 26.8 µM | [5] 12.7 µM | [6] 22.3 µM | [8] 12.2 µM | [9] 120 µM | [10] 111 µM | [12] 114 µM | [14] 21.6 µM
inactive: [1] | [2] | [7] | [11] | [13]

ClC1C(Cl)C(Cl)C(Cl)C(Cl)C1Cl (stereo not drawn)
active: [14] 141 µM
inactive: [1] | [2] | [16] | [17] | [5] | [6] | [7] | [8] | [9] | [10] | [11] | [12] | [13] | [14]

Cc1cc(C)nc(NC(=O)NS(=O)(=O)c2ccccc2C(=O)OC2COC2)n1
not listed: [4] | [15] | [16]
inactive: all other assays above

CCS(=O)(=O)c1cccnc1S(=O)(=O)NC(=O)Nc1nc(OC)cc(OC)n1
not listed: [3] | [4] | [15] | [16] | [17]
inactive: all other assays above

CC(C)(C)C(O)C(Oc1ccc(Cl)cc1)n1cncn1 (stereo not drawn)
active: [5] 97.1 µM and 78.4 µM | [14] 105 µM and 88.3 µM and 39.4 µM
inactive: [1] | [2] | [4] | [16] | [17] | [5] | [6] | [7] | [8] | [9] | [10] | [11] | [12] | [13] | [14]
